# From PubChem BioAssay AID504467 (National Center for Advancing Translational Sciences (NCATS), 2011)
# Among all 330,000 compounds or so, about 7,700 (2.3%) were called active. Roughly 26% stayed inconclusive and do not appear here. The full list was thinned out, with actives kept by preference. A number with no mark means an inactive call. The call rests on the fitted dose curve; in most records, active means well fitted inhibition curve with a large enough effect; inconclusive means small, poorly fitted or top-dose-only effect, or effect the other way; inactive means flat fitted curve, though single readings scatter.
# Experiment: qHTS screen for small molecules that inhibit ELG1-dependent DNA repair in human embryonic kidney (HEK293T) cells expressing luciferase-tagged ELG1; further: nearly all actives have a fitted effect of over 55% in size
# Conditions: HEK293T ELG1-luciferase reporter, luminescence, 16 h, DNA damage induced by 5-fluorouridine; series mostly up to 46.1 µM; activity change, negative = inhibition: at the top concentration
# In short: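 5-Fluorouridine DNA damage + compound/DMSO, 2,000 cells/well, 16 h, 37 °C/5% CO2. ONE-Glo, 30 min RT, luminescence. Readout = decrease in reporter signal.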
# On the % scale 0 is the no-effect control and ±100 the full control effect; potency means the concentration at half of the fitted maximal effect.
SMILES,"activity change, negative = inhibition",Potency
N#C/C(=C(/O)Cc1cccc2ccccc12)c1nc2ccccc2s1,,20.6 µM (active)
CC(=O)Nc1ccc(S(=O)(=O)NCC(=O)OCC(=O)c2ccc[nH]2)cc1,9.79%,
Cn1c(SCC(=O)N2CCCc3ccccc32)nc2ccccc2c1=O,,16.4 µM (active)
COc1ccc(CCNC(=O)CSCc2ccc(Br)cc2)cc1OC,-25.8%,
Brc1ccc2c(c1)[C@H]1OCC[C@H]1[C@@H](c1cccs1)N2,,20.6 µM (active)
CCOc1ccc(-n2c(O)c(/C=N/Nc3nnc(C)c(=O)[nH]3)c3ccccc3c2=O)cc1,-3.75%,
NC(=O)c1ccc(NC(=O)COC(=O)c2c3c(nc4ccccc24)/C(=C\c2ccc4c(c2)OCO4)CCC3)cc1,,20.6 µM (active)
CCN1C(=O)[C@@H]2[C@@H](c3ccc(-c4ccc(OC)cc4)c(OC)c3)N3CCC[C@@]3(C(=O)OC)[C@@H]2C1=O,9.25%,
COc1ccc(-c2cc(C(F)(F)F)nc(S(C)(=O)=O)n2)cc1OC,,20.6 µM (active)
Cc1c(Cl)c([N+](=O)[O-])nn1CCCC(=O)Nc1cc(Cl)ccc1Cl,1.54%,
Cc1ccc2nnn(Cc3cccc(C(C)(C)C)c3O)c2c1,-1.83%,
CC(Nc1nc(C(F)(F)F)nc2ccccc12)c1cccs1 (stereo not drawn),-9.25%,
Cc1cccc(N2CC(C(=O)Nc3ccccc3N3CCCC3)CC2=O)c1C (stereo not drawn),-3.99%,
O=C(NC(=S)Nc1ccccc1N1CCCCC1)c1ccc(F)cc1,3.01%,
CCOC(=O)c1cnc2[nH]c3ccccc3n2c1=O,4.07%,
Cc1ccccc1NC(=S)NC(=O)Cc1ccc(Cl)cc1,1.58%,
COc1cc(OC)cc(-c2c(C#Cc3ccsc3)c3cc(-c4ccc(OC)cc4F)ccc3n2C)c1,20.3%,
O=C(c1cccs1)N1CCN(Cc2ccc3c(c2)OCO3)CC1,-19.8%,
COc1ccc(CCC(=O)N2CCN(S(=O)(=O)c3ccc(OC)cc3)CC2)cc1,-5.8%,
CC(=O)N1CCSc2ccc(S(=O)(=O)N3CCC(C)CC3)cc21,2.5%,
Cc1ccc(S(=O)(=O)N2[C@@H](c3cccc(Cl)c3)C(C(=O)O)=CC[C@H]2c2ccc(Cl)c(Cl)c2)cc1,15.3%,

SMILES,"activity change, negative = inhibition",Potency
Cn1c(=O)oc2cc(S(=O)(=O)N3CCC(C(=O)Nc4ccc(OC(F)(F)F)cc4)CC3)ccc21,9.71%,
CCCCn1c(N)c(N(CC)C(=O)c2ccc(N(C)S(=O)(=O)c3ccc(C)cc3)cc2)c(=O)[nH]c1=O,2.79%,
Cc1cccc(OCC(=O)NC(=S)Nc2ccccc2N2CCOCC2)c1,-5.56%,
CCOC(=O)C1=C(C)Nc2nc3ccccc3n2C1c1cccs1 (stereo not drawn),-0.153%,
COc1ccc(NC(=O)c2cc3nc(-c4ccccc4)cc(C)n3n2)cc1OC,,10.3 µM (active)
Cc1cc(NC(=O)C(C)SCC(=O)Nc2ccccc2N2CCCCC2)no1 (stereo not drawn),-18.5%,
CCN(Cc1ccccc1)C(=O)Cc1ccc(OC)c(S(=O)(=O)N2CCOCC2)c1,-2.15%,
COc1cccc(CNC(=O)C(=O)NCCC2CCCCN2S(=O)(=O)c2ccc(C)cc2)c1 (stereo not drawn),-29.2%,
Cc1ccc(C)c(S(=O)(=O)N2CCN(CC(=O)Nc3ccc([N+](=O)[O-])cc3)CC2)c1,,14.6 µM (active)
Cc1noc(C)c1C(=O)OCC(=O)/C=C1\N(C)c2ccccc2C1(C)C,10.3%,
COC(=O)c1cccc(C(=O)N2CCC(CCC(=O)NCc3ccc(F)cc3)CC2)c1,-2.27%,
CN(C)C(CNC(=O)Cc1ccc([N+](=O)[O-])cc1)c1ccccc1 (stereo not drawn),13.3%,
COc1ccc(N2CCN(C3CCCCC3NS(=O)(=O)c3ccccc3)CC2)cc1 (stereo not drawn),-5.22%,
COc1ccc(C(CCN(Cc2ccc(OC)c(OC)c2)C(=O)CCl)c2ccccc2)cc1 (stereo not drawn),,20.6 µM (active)
Cc1cccc(N2C(=O)N3[C@H](c4ccc(F)cc4)[C@@H]4C(=O)N(C5CCCCC5)C(=O)[C@@H]4[C@]3(Cc3ccccc3)C2=O)c1,-2.6%,
COc1ccccc1C(=O)N1CC2(C)CC1CC(C)(C)C2 (stereo not drawn),-15.1%,
N#Cc1c(NC(=O)CSc2nc3ccccc3c(=O)n2Cc2ccco2)sc2c1CCCC2,-11.7%,
O=C(NCC1(N2CCCCC2)CCCCC1)c1ccc(NS(=O)(=O)c2ccc(F)cc2)cc1,-5.29%,
CCCCNC(=O)N(O)C1N(/N=C/c2ccccc2O)C(=S)SC1(C)C (stereo not drawn),-3.57%,
C[C@H]1CN([C@@H](C)CO)C(=O)Cc2cc(NC(=O)Cc3ccccc3)ccc2O[C@H]1CN(C)S(=O)(=O)c1cccs1,-24.8%,
Cc1ccc(NC(=O)c2ccc(Cl)nc2)cc1S(=O)(=O)N1CCOCC1,,23.1 µM (active)

SMILES,"activity change, negative = inhibition",Potency
Cn1c(=O)c2c(ncn2CCc2ccccc2)n(C)c1=O,8.66%,
Cc1cccc(C)c1Nc1nnc(SCC(=O)NCCCN2CCCC2=O)s1,-6.62%,
COc1cccc(/C=N/Nc2ncc(C(F)(F)F)cc2Cl)c1O,15.3%,
COc1ccc(Br)cc1CN(C)C(=O)C1CC(=O)N(C2CCCC2)C1 (stereo not drawn),-4.6%,
O=C1C=C(c2cc(C(F)(F)F)cc(C(F)(F)F)c2)C[C@@H](c2ccc3c(c2)OCO3)C1,6.59%,
CCOC(=O)[C@H]1[C@H]2COc3cc(OC)ccc3[C@@H]2N2C(=O)CN(Cc3ccc(Cl)cc3)C(=O)[C@@]12C,-4.83%,
O=S1(=O)CCC(NC(=S)SCc2ccccc2Br)C1 (stereo not drawn),15.4%,
COc1ccc(NC(=S)NC2CCS(=O)(=O)C2)cc1 (stereo not drawn),-1.15%,
CC(C)(CNC(=O)c1ccc(Cl)c(S(=O)(=O)N2CCc3ccccc3C2)c1)N1CCOCC1,,1.83 µM (active)
COc1cccc(/C=N/Nc2cc(C)nc(-c3ccccc3O)n2)c1O,,5.8 µM (active)
Cc1ccc(OCC(=O)Nc2ccccc2C(=O)NC2CC2)cc1,4.58%,
CCN(CC(=O)Nc1cc(Cl)ccc1C)C(=O)CSCc1ccccc1,0.543%,
COc1ccc(NC(=O)CCS(=O)(=O)c2cc3c(cc2Cl)NC(=O)CO3)cc1OC,16.1%,
Cc1cc(C(=O)Nc2c(C)nn(Cc3ccccc3)c2C)on1,3.72%,
CCOc1cccc(NC(=O)CC#N)c1,-2.32%,
O=C(CN1CCN(c2cccc(Cl)c2)CC1)Nc1ccc(S(=O)(=O)N2CCOCC2)cc1,,18.3 µM (active)
O=C(CCC1CCCCC1)Nc1cc(C(F)(F)F)ccc1N1CCOCC1,-4.46%,
OC(CNCCc1ccc(Cl)cc1Cl)COc1ccccc1 (stereo not drawn),-0.165%,
CCc1cccc(C)c1NS(=O)(=O)c1cc(Br)cnc1N,14.3%,
COc1ccc(CCNC(=O)C2CCCN(Cc3nc(-c4cccc(Cl)c4)oc3C)C2)cc1OC (stereo not drawn),,10 µM (active)
COc1ccc(NS(=O)(=O)c2ccc(Oc3c(C#N)cccc3C#N)cc2)cc1,,2.31 µM (active)
